Screening data: PubChem, Broad Institute
The full list was thinned out, with hits kept by preference.
BJeLR viability = BJeLR cell viability reduction. BJeLR fibroblasts viability, CellTiterGlo ATP luminescence, 48 h; HRASV12, hTERT and SV40 LT/ST transformed. viability loss activity score, % (no concentration beside the values). 30,000 compounds, 0.64% hits; in the data active = viability loss activity score above about 50%; inconclusive = no clear call, values can overlap the other calls; inactive = below about 35%;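 note: higher score means fewer live cells and less ATP luminescence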
Shh pathway inh = Sonic Hedgehog pathway inhibition; Shh-LIGHT2 Gli-luciferase reporter, 30 h; inhibition, % (no concentration beside the values); 22,000 compounds, 2.1% hits;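 active = mean inhibition across valid replicates above about 65%, limit read from the data; inconclusive = mean under the limit, yet half or more replicates past it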;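 note: pathway switched on by Shh-conditioned medium diluted 1 in 25 in low serum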
YB-1 expression = YB-1 expression inhibition | U2OS, qRT-PCR YB-1 vs CDIP delta delta Cp, 16 h; hits give high values; zero = DMSO, each unit about twofold | AID 434959 | 30,000 compounds, 0.37% hits | delta delta Cp (YB-1 minus CDIP) (no concentration beside the values);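 active = delta delta Cp rounded down to an integer at or above 3, about 3 SD of DMSO wells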;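 note: higher means less YB-1 transcript or more CDIP transcript relative to DMSO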
MITF inh = MITF inhibition; TRPM1 promoter luciferase, luminescence, 24 h; 37,000 compounds, 0.28% hits; inhibition, % (concentration not given with the values); in the data active = inhibition above about 85%; inconclusive = no clear call, values can overlap the other calls; inactive = below about 68%;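 note: human melanocyte line stably carrying TRPM1 promoter luciferase reporter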
* marks the source's active call; other numbers are inactive results; ? = inconclusive; . = no result given.

SMILES	BJeLR viability	Shh pathway inh	YB-1 expression	MITF inh
C=C1C(=O)O[C@H]2[C@H]1[C@@H](OC(=O)C(C)(O)CCl)C(OC(C)=O)/C(C(=O)OC)=C\CC[C@@]1(C)O[C@H]21 (stereo partly specified)	50*	-16	-0.17	53
CCOc1ccc(C(=O)Nc2cccc(NC(=O)c3ccccc3)c2)cc1Br	3	.	.	.
N#C/C(=C\Nc1cc(C(F)(F)F)cc(C(F)(F)F)c1)S(=O)(=O)Cc1ccc(Cl)cc1	12	107*	-0.25	72
CCn1c2c(c3cc(Br)ccc31)CCCC2=O	0	8	-0.089	-8
COC(=O)c1c(NC(=O)CSc2ncn[nH]2)sc2c1CCCC2	.	.	.	18
CC(O)(C(=O)Nc1ccc(S(=O)(=O)c2ccccc2)cc1)C(F)(F)F (stereo unspecified)	7	-69	-0.079	-5
Cc1ccc2nc(-c3ccccc3)cn2c1	78*	.	.	.
C[C@@H]1CN([C@@H](C)CO)C(=O)c2cccc(NC(=O)c3ccc(-c4nccs4)cc3)c2O[C@@H]1CN(C)C(=O)Nc1cccc2ccccc12	-6	66*	-0.16	5
C[C@@H]1CCOC(=O)C=CC=CC(=O)O[C@@H]2C[C@H]3O[C@@H]4C=C(C(=O)O)CC[C@]4(COC(=O)[C@H]1O)[C@]2(C)[C@]31CO1	71*	4	1.6	65
C[C@@H]1CN([C@@H](C)CO)C(=O)c2cccc(NC(=O)Nc3ccc4c(c3)OCO4)c2O[C@H]1CN(C)S(=O)(=O)c1ccc(F)cc1	-12	1	0.26	2
Cc1c(Cl)cccc1N(CC(=O)O)S(=O)(=O)c1ccccc1	.	.	.	-6
C[C@@H]1O[C@@H](O[C@H]2[C@H](O[C@H]3CC[C@@]4(C)C(CC[C@]5(C)C4C=C[C@]46OC[C@@]7(CCC(C)(C)C[C@H]74)[C@@H](O)C[C@]65C)[C@]3(C)CO)O[C@H](CO)[C@@H](O)[C@@H]2O[C@@H]2O[C@H](CO)[C@@H](O[C@@H]3O[C@@H](C)[C@H](O)[C@@H](O)[C@H]3O)[C@H](O)[C@H]2O)[C@H](O)[C@H](O)[C@H]1O (stereo partly specified)	.	104*	3.4*	.
C=C1C(=O)O[C@H]2[C@H]1[C@@H](OC(=O)/C(C)=C\C)C(OC(C)=O)/C(C(=O)OC)=C\CC[C@@]1(C)O[C@H]21 (stereo partly specified)	68*	-72	2.2	53
CC(C)(C)[C@]1(O)CCN2C[C@H]3c4ccccc4CCc4cccc(c43)[C@@H]2C1	6	78*	-0.74	30
O=C(ON1C(=O)c2ccccc2C1=O)C1CCCCC1	-3	70*	-0.33	18
CNCCNS(=O)(=O)c1cccc2cnccc12	4	-23	0.065	-29
Cc1noc(C)c1NC(=O)N(C)C[C@@H]1Oc2c(NS(=O)(=O)c3cccs3)cccc2C(=O)N([C@@H](C)CO)C[C@H]1C	1	-54	-0.05	-10
COc1cc2c(c(OC)c1OC)-c1cc3c(cc1C[C@H]1C(=O)OC[C@@H]1C2)OCO3	42	10	-0.023	-8
O=C(NCc1cccnc1)/C(=C\c1ccc(Br)cc1)S(=O)(=O)c1ccccc1	7	.	.	.
C[C@@H]1CN([C@@H](C)CO)C(=O)c2cc(NC(=O)C3CC3)ccc2O[C@H]1CN(C)S(=O)(=O)c1ccc(Cl)cc1	-4	67*	-0.27	-11
COc1ccc(NC(=O)C(C)N(c2ccc(C)c(C)c2)S(C)(=O)=O)cc1Cl (stereo unspecified)	.	.	.	16
N#Cc1c(NC(=O)CSc2ncn[nH]2)sc2c1CCCCC2	.	.	.	104*
C=CCNC1=C2C[C@@H](C)C[C@H](OC)[C@H](O)[C@@H](C)/C=C(\C)[C@H](OC(N)=O)[C@@H](OC)C=C/C=C(/C)C(=O)NC(=CC1=O)C2=O	69*	108*	-0.032	15
C[C@@H]1C[C@@H]2O[C@H]2/C=C/C=C\C(=O)Cc2c(Cl)c(O)cc(O)c2C(=O)O1	81*	43	0.64	3
C[C@H]1CN([C@@H](C)CO)C(=O)c2cccc(NC(=O)Nc3ccc4c(c3)OCO4)c2O[C@H]1CN(C)S(=O)(=O)c1ccc(F)cc1	1	101*	-0.12	-30
SMILES	BJeLR viability	Shh pathway inh	YB-1 expression	MITF inh
Nc1ncnc2c1ncn2C1OC(CO)[C@H](O)[C@@H]1S (stereo partly specified)	0	-8	0.24	-1
Cc1[nH]nc2c1C1=C(C(=O)CCC1)C(c1ccc(N(C)C)cc1)N2 (stereo unspecified)	-3	5	-0.11	-7
CNC[C@@H]1Oc2ccc(NS(=O)(=O)c3ccc(Cl)cc3)cc2C(=O)N([C@@H](C)CO)C[C@H]1C	0	-43	0.58	-6
CSC(=O)OCC1=C[C@H](O)[C@@H]2C(C(=O)O)=CO[C@@H](OC3OC(CO)C(O)C(O)C3O)[C@H]12 (stereo partly specified)	3	-20	4.1*	17
C[C@@H]1CN([C@@H](C)CO)C(=O)c2cccc(NC(=O)C3CCOCC3)c2O[C@H]1CN(C)S(=O)(=O)c1ccc(Cl)cc1	-2	-11	-0.11	-14
C[C@H]1CN([C@@H](C)CO)C(=O)c2cc(NC(=O)Nc3ccc(C(F)(F)F)cc3)ccc2O[C@@H]1CN(C)Cc1ccc(C(F)(F)F)cc1	4	.	0.17	95*
Cc1cc(C(=O)Nc2cccc3c2O[C@@H](CN(C)S(=O)(=O)c2ccc(Cl)cc2)[C@H](C)CN([C@H](C)CO)C3=O)n(C)n1	-1	-14	0.071	-4
COc1cc(CC2COC(=O)C2(O)Cc2ccc(O)c(OC)c2)ccc1O (stereo unspecified)	1	-28	-2.8	91*
COc1ccc(NC(=O)Nc2ccc3c(c2)C(=O)N([C@H](C)CO)C[C@H](C)[C@H](CN(C)Cc2ccc4c(c2)OCO4)OCCCC[C@@H](C)O3)cc1	.	72*	0.32	17
C[C@@H]1C[C@H]2OCC3=CCC[C@H]([C@]1(CC(O)c1ccoc1)C(=O)O)[C@]32CO (stereo partly specified)	92*	-22	0.47	19
Nc1ncnc2c1cnn2-c1ccccc1	4	-14	3.9*	-8
COC(=O)C[C@H]1C(C)(C)C(=O)[C@@H]2C[C@@]3(O)C4=CC(=O)O[C@@H](c5ccoc5)[C@]4(C)CCC3[C@@]1(C)C2=O (stereo partly specified)	3	86*	0.12	-51
COc1ccccc1NC(=O)CSc1nc(-c2ccccc2)cc(=O)[nH]1	.	.	.	-2
C[C@@H]1CCCCO[C@@H](CN(C)Cc2ccc3c(c2)OCO3)[C@@H](C)CN([C@H](C)CO)C(=O)c2cc(NS(=O)(=O)c3cccs3)ccc2O1	.	74*	-0.51	0
C[C@@H]1CN([C@H](C)CO)C(=O)Cc2cc(NC(=O)Nc3ccc(C(F)(F)F)cc3)ccc2O[C@H]1CN(C)Cc1ccc(Cl)c(Cl)c1	.	-15	0.24	-1
S=c1[nH]nc(CSCc2cccc3ccccc23)n1C1CCCCC1	-8	69*	-0.046	18
COc1ccc(C2OC(c3ccc(S(=O)(=O)N4CCCCC4)cc3)=NN2C(C)=O)cc1 (stereo unspecified)	0	.	.	.
CCCCCCCC/C=C\CCCCCCCc1cccc(O)c1C(=O)O	-3	66*	-0.28	11
